# Test results from the supplement of paper PMC10646978.
# ± gives the standard deviation.
# Columns and labels:
# Details in all cases: modulator concentration 10 µM
# [1] = test system: RAW-Dual (murine macrophage reporter line); test: NF-kB reporter (SEAP) activity fold change vs agonist alone; higher = enhanced NF-kB activity
# Method in brief: (§1)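 Overnight stimulation with a PRR agonist followed pre-incubation for 1 hour at 37 °C with compound at 10 μM final. This was done in RAW-Dual murine macrophage reporter cells seeded at 50 000 per well in 384-well plates. NF-κB (SEAP, QUANTI-Blue absorbance at 620 nm) and IRF (Lucia luciferase, QUANTI-Luc luminescence) were read from the supernatant. Each reporter's fold change relative to the mean agonist-only control on the same plate was averaged over replicate plates.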
# [2] = test system: RAW-Dual (murine macrophage reporter line); test: IRF reporter (Lucia luciferase) activity fold change vs agonist alone; higher = enhanced IRF activity
# Method in brief: as §1
# [3] = test system: RAW-Dual (murine macrophage reporter line); test: viability score (confluency relative to resting cells, overnight) (fraction); higher = more viable, active = viable (0.7 or more)
# Method in brief: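 Overnight exposure to 10 μM final compound was carried out on RAW-Dual macrophages in 384-well plates. IncuCyte software generated two confluency masks over all wells imaged with IncuCyte. The viability score gives confluency in relation to resting cells. A compound met the cutoff if each mask exceeded 70% of resting cells.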
# [4] = agonist: CpG ODN 1826 0.5 ug/mL
SMILES,"NF-kB reporter [1, 4]",NF-kB reporter ([1]; agonist: LPS 0.1 ug/mL),NF-kB reporter ([1]; agonist: MPLA […]),IRF reporter ([2]; agonist: 3'3'-cGAMP 10 ug/mL),IRF reporter ([2]; agonist: LPS 0.1 ug/mL),IRF reporter ([2]; agonist: MPLA […]),viability score [3]
Cn1c(=O)c2c(ncn2CC(O)CO)n(C)c1=O (configuration not stated),1.02 ± 0.2,1.2 ± 0.35,1.08 ± 0.18,0.887 ± 0.066,1.32 ± 0.21,1.29 ± 0.23,0.996 (active)
C[C@@H]1CCN(C(=O)CC#N)C[C@@H]1N(C)c1ncnc2[nH]ccc12.O=C(O)CC(O)(CC(=O)O)C(=O)O,1.05 ± 0.29,0.628 ± 0.047,0.885 ± 0.06,0.182 ± 0.0066,0.366 ± 0.056,0.507 ± 0.1,0.603 (inactive)
CN(C)CC#CCNC(=O)Nc1ccc(C(F)(F)F)cc1,0.935 ± 0.33,0.899 ± 0.045,0.874 ± 0.058,0.425 ± 0.016,1.06 ± 0.22,1.22 ± 0.13,1 (active)
COc1cc2ccc(=O)oc2cc1O,1.04 ± 0.31,0.862 ± 0.062,0.892 ± 0.057,0.909 ± 0.053,1.11 ± 0.17,0.946 ± 0.12,1 (active)
COc1cccc2c1C(=O)c1c(O)c3c(c(O)c1C2=O)C[C@@](O)(C(C)=O)C[C@@H]3O[C@H]1C[C@H](N)[C@H](O)[C@H](C)O1.Cl,0.115 ± 0.0076,0.0574 ± 0.0063,0.0998 ± 0.0052,0.0163 ± 0.004,0.0195 ± 0.0046,0.0153 ± 0.0037,0.0601 (inactive)
Cc1nnc(NN=Cc2ccc(Cl)c([N+](=O)[O-])c2)[nH]c1=O,1.08 ± 0.12,1.02 ± 0.088,1.09 ± 0.045,1.01 ± 0.17,1 ± 0.082,1.07 ± 0.13,0.997 (active)
CN(C(=O)c1cncc(F)c1)C1CN(c2ccc3nnc(C4CC4)n3n2)C1,0.937 ± 0.055,0.988 ± 0.078,0.83 ± 0.082,0.956 ± 0.087,0.991 ± 0.14,0.859 ± 0.4,1 (active)
COc1ccc(C=C(NC(=O)c2cc(OC)c(OC)c(OC)c2)C(=O)NC(C(=O)O)C(C)C)c(OC)c1 (configuration not stated),1.01 ± 0.091,0.985 ± 0.055,0.934 ± 0.11,0.908 ± 0.031,1.23 ± 0.18,1.04 ± 0.29,1.02 (active)
COc1ccc(C2=NN(C(=O)c3ccc(Br)cc3)C(c3nc4ccccc4[nH]3)C2)cc1 (configuration not stated),0.994 ± 0.087,1.1 ± 0.12,0.867 ± 0.07,0.92 ± 0.049,1.16 ± 0.092,1.1 ± 0.34,0.986 (active)
Clc1ccc(Nc2nnc(Cc3ccncc3)c3ccccc23)cc1 [Prestw-1358],0.987 ± 0.056,1.07 ± 0.069,0.85 ± 0.07,0.785 ± 0.028,1.08 ± 0.069,1.1 ± 0.11,0.997 (active)
Nc1ccn(C[C@@H](CO)OCP(=O)(O)O)c(=O)n1,1 ± 0.25,0.97 ± 0.057,0.961 ± 0.064,0.906 ± 0.03,1.3 ± 0.14,1.14 ± 0.16,1.01 (active)
CC(=O)c1cc2c(o1)C(=O)c1ccccc1C2=O,1.19 ± 0.28,1.36 ± 0.068,1.31 ± 0.1,0.995 ± 0.035,1.12 ± 0.16,1.18 ± 0.27,0.995 (active)
COc1ccc(C=NNc2nc(-c3ccccc3)cc(-c3ccc(Br)cc3)n2)c(OC)c1,0.918 ± 0.091,0.94 ± 0.1,1.03 ± 0.12,0.96 ± 0.03,1.08 ± 0.12,1.08 ± 0.17,1.03 (active)
CC1(C)CC(=O)C2=C(C1)OC(N)=C(C#N)C2C1CCCCC1 (configuration not stated),0.983 ± 0.076,0.926 ± 0.12,0.929 ± 0.093,0.987 ± 0.089,1.33 ± 0.22,1.47 ± 0.19,1.01 (active)
CC(C)c1ccc(NC(=O)C2CCCCC2C(=O)O)cc1 (configuration not stated),1.19 ± 0.074,1.06 ± 0.07,0.994 ± 0.071,0.93 ± 0.031,1.51 ± 0.1,1.24 ± 0.12,0.996 (active)
COc1ccc(C2CNC(=O)C2)cc1OC1CCCC1 (configuration not stated),2.76 ± 0.37,2.2 ± 0.43,1.63 ± 0.1,0.942 ± 0.03,0.963 ± 0.18,1.17 ± 0.089,0.973 (active)
Ic1ccc2c3ccc(I)cc3c3[nH]c(-c4ccccc4)nc3c2c1,1.03 ± 0.094,1.07 ± 0.14,1.11 ± 0.042,0.814 ± 0.054,1.05 ± 0.1,1.31 ± 0.19,0.995 (active)
Fc1ccc(Oc2nc(Nc3cccc(Cl)c3)nc(N3CCOCC3)n2)cc1,0.331 ± 0.028,1.33 ± 0.089,2.57 ± 0.15,0.757 ± 0.052,2.94 ± 0.22,2.19 ± 0.34,0.84 (active)
CCN1C(=O)C(=C2SC(N3CCOCC3)=NC2=O)c2ccccc21,0.991 ± 0.08,1.07 ± 0.079,0.952 ± 0.064,0.949 ± 0.042,1.22 ± 0.13,0.978 ± 0.23,1.01 (active)
O=C(NN=Cc1sc2ccccc2c1Cl)c1ccncc1,0.918 ± 0.08,1.02 ± 0.091,0.931 ± 0.058,0.808 ± 0.028,1.5 ± 0.14,1.14 ± 0.11,1.01 (active)
Cc1ccc(C=Nc2ccc(-c3ccc(N=Cc4ccc(C)o4)c(C)c3)cc2C)o1,0.837 ± 0.066,0.984 ± 0.087,1.01 ± 0.053,0.773 ± 0.097,0.929 ± 0.041,0.894 ± 0.075,0.991 (active)
CCc1nc(N)nc(N)c1-c1ccc(Cl)cc1,1.23 ± 0.11,1.07 ± 0.054,1.03 ± 0.054,0.941 ± 0.052,0.974 ± 0.07,0.865 ± 0.075,0.964 (active)
CN(C(=O)COc1coc(CN2CCN(c3ccccc3)CC2)cc1=O)c1ccccc1,0.931 ± 0.052,0.933 ± 0.06,0.977 ± 0.057,0.97 ± 0.034,1.18 ± 0.12,0.986 ± 0.088,1 (active)
Nc1ncn(C2O[C@H](CO)[C@@H](O)[C@H]2O)c(=O)n1 (some centres not stated) [Prestw-866],2.01 ± 0.35,1.24 ± 0.18,4.32 ± 0.33,0.508 ± 0.033,0.622 ± 0.14,0.747 ± 0.1,0.806 (active)
CC1=CC(=NS(=O)(=O)c2ccc(C)cc2)C=C(Cl)C1=O,0.635 ± 0.068,0.706 ± 0.038,0.68 ± 0.062,0.451 ± 0.02,0.611 ± 0.04,0.428 ± 0.038,0.89 (active)
O=S(=O)(NCc1ccc(-c2cccnc2)nc1)c1ccc(OC(F)(F)F)cc1,0.947 ± 0.068,1.01 ± 0.091,0.873 ± 0.058,0.961 ± 0.054,1.09 ± 0.066,1.16 ± 0.11,1.01 (active)
